IL1B secr inh: inhibitors of inflammasome signaling (IL-1 beta secretion); THP-1 LPS/ATP IL-1B secretion, AlphaLISA, 16 h; hits give low values; AID 743279; 360,000 compounds, 4.7% hits; activity change, % at 57.5 µM; in the data active = activity change below about -50%; inconclusive = mostly about -30% to -49%; note: % is set by controls: 0 for no effect and ±100 for the full control effect
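Secreted IL-1B measured by AlphaLISA bead assay after 16 h compound exposure of THP-1 cells; compounds (final up to 57.5 uM) added 1 h before LPS (250 ng/mL) and ATP (1.25 mM) stimulation; lower signal means less secretion.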
Vif-APOBEC3G blk: blocks the Vif interaction with human APOBEC3G; Q9HC16; HeLa A3G-eYFP + Vif (tagged APOBEC3G with the HIV-1 protein that degrades it), YFP fluorescence, overnight; Potency, µM (top dose mostly 46.1 µM), without a hit: at the highest dose activity, negative = active, most hits filed as inhibitors; 410,000 compounds, 0.076% hits; AID 602310; note: potency is the fitted concentration of half-maximal effect; % is set by controls: 0 for no effect and ±100 for the full control effect; nearly all actives have a fitted effect of over 60% in size
Target sequence (Q9HC16 whole entry, looked up): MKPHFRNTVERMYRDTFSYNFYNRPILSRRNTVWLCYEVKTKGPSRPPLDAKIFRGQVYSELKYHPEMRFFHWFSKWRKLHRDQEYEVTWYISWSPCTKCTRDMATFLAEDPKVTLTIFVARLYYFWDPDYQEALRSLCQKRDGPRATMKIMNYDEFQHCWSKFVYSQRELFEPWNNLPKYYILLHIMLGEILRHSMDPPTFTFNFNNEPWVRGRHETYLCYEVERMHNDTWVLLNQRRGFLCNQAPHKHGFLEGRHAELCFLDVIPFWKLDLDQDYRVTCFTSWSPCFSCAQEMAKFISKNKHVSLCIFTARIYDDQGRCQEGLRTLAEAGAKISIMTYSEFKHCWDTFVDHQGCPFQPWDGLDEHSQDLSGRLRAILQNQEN
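HeLa cells stably expressing Vif and C-terminally eYFP-tagged A3G, seeded overnight at 37 deg C, then exposed to compound by pintool overnight at 37 deg C. Rise in yellow fluorescence (Ex 488/Em 500-530, Acumen) marks blocked Vif-driven A3G degradation.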
SW480 rereplic: induces DNA re-replication in SW480 colon adenocarcinoma cells. Potency, µM (top dose mostly 46.1 µM), for inactives: at the highest dose re-replication activation, most hits filed as activators. AID 624297. 340,000 compounds, 1.8% hits. SW480 DNA re-replication, Hoechst DNA content imaging, 48 h; note: potency is the fitted concentration of half-maximal effect; % of control where 0% means no effect; nearly all actives have a fitted effect of over 55% in size
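First, 250 cells per well were seeded. Next, compound or vehicle (23 nL) was pinned in, plates sat 48 hr at 37 C. Finally Hoechst was added for 40 min before fluorescence scanning.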
Vif-A3F inh: inhibitors of Vif-A3F interaction; HeLa A3F-eYFP + Vif (tagged APOBEC3F with the HIV-1 protein that degrades it), YFP fluorescence increase; Potency, µM (doses to about 46.1 µM), inactives show at the top dose activity, negative = active; 390,000 compounds, 0.2% hits; AID 602313; note: potency is the fitted concentration of half-maximal effect; % of control where 0% means no effect; nearly all actives have a fitted effect of over 65% in size
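Fluorescence increase (Ex 488/Em 500-530) after overnight compound treatment at 37 deg C flags inhibition of Vif-driven A3F-eYFP loss in stable HeLa A3F-eYFP/Vif cells seeded overnight beforehand.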
Giardia killer: Giardia lamblia killing; Giardia lamblia trophozoite viability; activity change, % at 7.66 µM, hits read low; 340,000 compounds, 0.15% hits; AID 540267; in the data active = activity change below about -80%; inconclusive = between about -30% and that limit;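 note: parasites exposed to compound for two days anaerobically before the ATP read; % is set by controls: 0 for no effect and ±100 for the full control effect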
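Anaerobic 48 hrs incubation at 37 deg C of 100 trophozoites/well with test compounds; ATPLite 1-Step luminescence, 15-30 min RT, reports cellular ATP as viability.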
MCF10A rerep: inducers of DNA re-replication in MCF 10A breast cells | MCF 10A DNA re-replication, Hoechst nuclear intensity, 48 h | Potency, µM (doses to about 46.1 µM), for inactives: top-dose activity, positive = re-replication, actives largely listed as activators | 350,000 compounds, 2.9% hits; note: potency is the fitted concentration of half-maximal effect; % of control where 0% means no effect; nearly all actives have a fitted effect of over 50% in size
Numbers without * were called inactive; ? = inconclusive; · = no result shown. Shown are actives, neighbours in structure and some others; about 6.9% of the full set was active somewhere. Unless noted, calls come from the whole dose curve; as a rule, active = well fitted curve in the direction sought with a large enough effect; inconclusive = small, poorly fitted or top-dose-only effect, or another doubt; inactive = no such curve, though single readings can be large; an effect the other way counts as inactive or inconclusive.

SMILES | IL1B secr inh | Vif-APOBEC3G blk | SW480 rereplic | Vif-A3F inh | Giardia killer | MCF10A rerep
S=C(NCc1ccc2[nH]c3c(c2c1)CCCC3)Nc1ccccc1Cl | 15 | -1% | 5% | -6% | -5 | 3.7µM*
CSC1(SC2=NCCN2)SC2(NCCN2)S1 | ? | ? | ? | 10% | 3 | 3.7µM*
Cc1csc(NC(=O)CSc2nnc(-c3ccoc3C)n2C(C)c2ccccc2)n1 (stereo not given) | -18 | -1% | 15µM* | -4% | -4 | ?
COc1cccc(CNC(=O)COC(=O)C2CCN(c3ccc(C(F)(F)F)cn3)CC2)c1 | 20 | 1% | -5% | -9% | -10 | -5%
CCN1CCN(C(=O)C2CCN(Cc3nc(-c4cccc(Cl)c4)oc3C)CC2)CC1 | ? | 0% | -4% | -13% | 30 | 7%
OC(c1cccc(Cl)c1)c1ncc(-c2ccc(Oc3ccccc3)cc2)[nH]1 (stereo not given) | -52* | -14% | · | · | · | ·
CC1CCCN(C(=O)c2ccc3ncsc3c2)C1 (stereo not given) | 28 | 0% | 3.7µM* | 3% | 4 | 9%
O=C(CSc1nc2[nH]ncc2c(=O)n1-c1ccccc1)c1ccc2c(c1)OCCO2 | -54* | -13% | -8% | 1% | 2 | 9%
CCCCN(CCCC)C(=O)c1cc2c(=O)n3ccccc3nc2s1 | · | 0% | · | -2% | · | ·
Cc1ccc(OCc2nnc(SCC(=O)Nc3ccccc3C(C)C)o2)cc1 | · | -5% | · | 2% | · | ·
OC(CBr)C[n+]1cc(Br)cc2ccccc21 (stereo not given) | · | 2% | · | · | · | ·
Cc1ccc(Cc2nc3ccccc3nc2SCC(=O)NCc2ccccc2Cl)cc1 | · | 1% | · | -3% | · | ·
CCc1ccc(NC(=O)c2c(C(=O)Nc3ccccc3)sc3nc(C)cc(=O)n23)cc1 | -5 | 10% | -37% | -1% | -7 | 18µM*
Cc1ccc(S(=O)(=O)N(Cc2cc3ccc(C)cc3[nH]c2=O)c2ccccc2)cc1 | 17 | -7% | -5% | -7% | -7 | 5%
O=S(=O)(c1cccnc1)N1CCN(c2nc(-c3cccs3)nc3ccccc23)CC1 | · | 2% | · | · | -6 | ·
CSc1cccc(NC(=O)c2cc3c(COC(C)=O)cnc(C)c3oc2=O)c1 | · | ? | · | 10µM* | · | ·
NS(=O)(=O)c1ccc(Sc2nc3ccccc3s2)c([N+](=O)[O-])c1 | -99* | -28% | -22% | 7% | 20 | 5.8µM*
CCOc1ccccc1NC(=O)CN1C(=O)C2(SCC(=O)N2c2ccc(C)cc2)c2ccccc21 (stereo not given) | · | -28% | · | -3% | · | ·
CC(C)(CNc1ccc([N+](=O)[O-])cc1C#N)N1CCOCC1 | -18 | 1% | -3% | 10% | 4 | 0%
CN(C)/C=C1\Oc2ccc3ccccc3c2C1=O | -5 | -2% | 3% | 3% | -19 | 3%
COc1ccc(C(=O)NC2CCCc3ccccc32)cc1S(=O)(=O)N1CCOCC1 (stereo not given) | 1 | -1% | 10µM* | 11% | 3 | 20%
Cn1c(=O)[nH]c(=O)c2c1nc([N+](=O)[O-])n2Cc1ccccc1 | · | -14% | -32% | 8% | 2 | 2.1µM*
CN1C/C(=C\c2ccc(N3CCOCC3)cc2)C(=O)/C(=C/c2ccc(N3CCOCC3)cc2)C1 | -103* | ? | ? | 25µM* | -5 | 18µM*
CCc1cc2cc(C(=O)N3CCN(Cc4ccccc4)CC3)sc2s1 | -85* | 0% | -8% | -14% | -17 | ?
O=C1/C(=C/c2ccc(C(=O)O)cc2)CCC/C1=C\c1ccc(C(=O)O)cc1 | -4 | 1% | -11% | 6% | 1 | 5%
SMILES | IL1B secr inh | Vif-APOBEC3G blk | SW480 rereplic | Vif-A3F inh | Giardia killer | MCF10A rerep
CCN(CC)c1ccc(C(=O)NN)cc1 | -52* | -5% | -6% | 1% | 14 | 0%
CC(OC(=O)c1c2c(nc3ccccc13)/C(=C\c1ccc3c(c1)OCO3)CCC2)C(=O)Nc1ccc(S(N)(=O)=O)cc1 (stereo not given) | ? | -12% | 21µM* | -38% | -3 | 3.3µM*
CCc1ccc2[nH]c(=O)c(CN(Cc3cccs3)Cc3nnnn3Cc3ccccc3)cc2c1 | · | -6% | · | · | -20 | ·
CCc1ccc(C(=O)CN2C(=O)NC3(CCCCCC3)C2=O)cc1 | -27 | -1% | 10% | -12% | 13 | ?
Cc1nn(-c2nc3ccccc3s2)c(C)c1Oc1ccccc1O | -79* | -17% | ? | 2% | 1 | ?
CCCC(c1nnnn1CC1CCCO1)N1CCN(c2cc(Cl)ccc2C)CC1 (stereo not given) | -10 | 0% | 19% | 2% | 21 | 5.2µM*
COc1ccc(C2=Nn3c(nnc3-c3ccccc3Cl)SC2)cc1OC1CCOC1 (stereo not given) | · | ? | ? | -3% | -18 | ?
CC(C)(C)c1ccc(C(=O)N2CCN(Cc3ccccc3)CC2)cc1 | -2 | 5% | -6% | -1% | 0 | 5%
Cc1ccc(Nc2nc(N)nc(CSc3ncccn3)n2)cc1 | -24 | -12% | 12% | -3% | -3 | 12%
Cc1c(C(=O)OC(C)C)sc(NC(=O)C2c3ccccc3Oc3ccccc32)c1C(=O)OC(C)C | · | 5% | · | 0% | · | ·
Cc1cnc(=O)[nH]c1SCC(=O)c1ccc(F)cc1 | -10 | 0% | 74% | -27% | 2 | 18µM*
CCN(CC)C(=O)/C(C#N)=C/c1cc(O)c(O)c([N+](=O)[O-])c1 | · | · | 17% | · | · | 4%
Cc1ccccn1 | · | · | 1% | · | · | 8%
Cc1cc(C)c(C#N)c(SCCS(=O)(=O)c2ccc(C(C)(C)C)cc2)n1 | -19 | 2% | 0% | 1% | -5 | 10%
Cc1ccc(NC(=S)NCCSc2ccc(Cl)cc2)c(C)c1 | -6 | 0% | ? | -2% | 3 | 23µM*
COc1ccc(NC(=O)c2ccc(NCCCN3CCOCC3)c([N+](=O)[O-])c2)cc1 | ? | 4% | -5% | 4% | 25 | 14%
Cc1cc(Cl)c(OCCOCCN2CCC(C)CC2)c(Br)c1 | -57* | -3% | ? | 3% | 14 | ?
O=[N+]([O-])c1ccc(CNc2cccc(F)c2)s1 | -52* | -19% | -11% | 2% | -2 | ?
O=C(/C=C/c1ccc(F)cc1)NC(=S)Nc1ccccc1 | ? | -6% | 18% | -2% | 10 | 5%
COc1cc(/C=N/n2cnc3c(sc4nc(C)cc(C)c43)c2=O)ccc1O | · | -7% | ? | 8% | -11 | 0%
COC(=O)c1c(-c2ccc(S(C)(=O)=O)cc2)sc2cc(OC)ccc12 | -20 | -9% | -1% | -4% | 25 | 19%
Cc1cc(=O)n2c(C(=O)Nc3ccc(C)c(Cl)c3)c(C(=O)Nc3ccccc3)sc2n1 | · | 0% | · | 0% | · | ·

Source: PubChem
